Assay results reported in PubChem BioAssay (NCATS).
Results filed as inconclusive are left out. Values without a mark were called inactive. Activity calls are given as the source filed them. Calls come from the whole dose curve; as a rule, active = well fitted inhibition curve with a large enough effect; inconclusive = small, poorly fitted or top-dose-only effect; inactive = no such curve, though single readings can be large or run the other way.

Target: M-phase phosphoprotein 8 (Homo sapiens) (UniProt Q99549)
Assay: qHTS Validation Assay for Inhibitors for MPP8 Chromodomain Interactions with Methylated Histone Tails (AID 488949); note: nearly all actives have a fitted effect of over 55% in size; for activity change, negative = inhibition: top concentration of the series differs between compounds
Conditions: AlphaScreen MPP8 binding to H3K9me3 peptide; series mostly up to 114 µM; activity change, negative = inhibition: at the top concentration
Excerpt: As our understanding of epigenetics expands, it is becoming clear that players in this field are potential targets for drug development. This area of epigenetic therapy has established applications for the treatment of cancer and neurological diseases. We have been involved in this field for a number of years and have performed high-throughput screens to identify the first small molecule inhibitors of protein methyltransferases. These methyltransferases target multiple substrates, and thus regulate many arms of an epigenetic pathway. The methylation of different substrates often generates docking sites for effector proteins that harbor binding domains (chromo, tudor, PHD, MBT and ANK repeats). It has been proposed that the binding sites generated for different proteins by these post-translational modifcations mediate downstream effects on chromatin. Consistent with this theory, di- and tri-methylation of histone H3K9 facilitates the binding of heterochromatin protein HP1. The HP1 protein harbors a chromodomain that is responsible for the methyl-dependent interaction between HP1 and lysine 9 of histone H3. HP1 was first described in flies as a heterochromatin associated protein that can regulate gene silencing. It harbors a chromodomain that binds H3K9me3. In addition, it harbors a chromoshadow domain that interacts with a large number of proteins that are involved in heterochromatin formation and gene repression. There are three highly related HP1 isoforms. All three variants are associated with pericentric heterochromatin and it is not clear whether they have specific or redundant functions. MPP8 is also involved in the repression of gene in euchromatic regions (unpublished data) and like HP1 its chromodomain binds H3K9me3. MPP8 harbors an ankyrin repeat region that is likely involved in binding and recruiting interacting proteins with transcriptional repressive function, much like the chromoshadow domain of HP1 does. We hypothesize that by inhibiting specific protein-protein interactions we will be able to develop compounds that block a single arm of an epigenetic pathway. The specificity attained by blocking a single protein-protein interaction will be far greater than that attained by blocking the enzyme that regulates one of many interactions. Low-affinity protein-protein interactions (Kd in the single- to double-digit micromolar range) such as those discussed here have been very difficult to assay by traditional techniques such as fluorescence polarization or fluorescence resonance energy transfer. We have developed a sensitive chemiluminescence-based assay (Quinn, et al. 2009), which serves as the starting point for this project. The following is a validation assay to identify lead compounds that can block methyl-dependent protein-protein interactions (specifically MPP8), which can be used as probes to analyze these methyl-driven interactions and perhaps even developed into targeted epigenetic therapies. Assay Provider: Mark T. Bedford, MD Anderson Screening Center PI: Austin, C.P. Screening Center: NIH Chemical Genomics Center [NCGC]
To each well, 2 uL of MPP8 protein (final 50 nM) and 1 uL biotinylated histone peptide trimethylated at Lys9 [b-H3(1-18)K9me3] (final 50 nM) was added in 1x PBS buffer, pH 7.4, containing 0.01% Tween-20 using a nanoliter dispenser. Formation of a protein-peptide complex proceeded at room temperature for 30 min. A Kalypsys pin-tool was employed to transfer 23 nL of library compound solution in DMSO to each well. Aurintricarboxylic acid (ATA) was used as an intraplate control with a 12-point titration in duplicate. Following a 30 min incubation of the protein-peptide complex with compounds at room temperature, a mixture of 40 ug/mL each streptavidin-coated donor and nickel chelate acceptor AlphaScreen beads (final 10 ug/mL) was added in a 1 uL dispense for a final volume of 4 uL. Plates were incubated protected from the light for 30 min at room temperature. […]
% is set by controls: 0 for no effect and ±100 for the full control effect; potency is the fitted concentration of half-maximal effect.

Sequence of M-phase phosphoprotein 8 (Homo sapiens) (Q99549 whole entry, looked up): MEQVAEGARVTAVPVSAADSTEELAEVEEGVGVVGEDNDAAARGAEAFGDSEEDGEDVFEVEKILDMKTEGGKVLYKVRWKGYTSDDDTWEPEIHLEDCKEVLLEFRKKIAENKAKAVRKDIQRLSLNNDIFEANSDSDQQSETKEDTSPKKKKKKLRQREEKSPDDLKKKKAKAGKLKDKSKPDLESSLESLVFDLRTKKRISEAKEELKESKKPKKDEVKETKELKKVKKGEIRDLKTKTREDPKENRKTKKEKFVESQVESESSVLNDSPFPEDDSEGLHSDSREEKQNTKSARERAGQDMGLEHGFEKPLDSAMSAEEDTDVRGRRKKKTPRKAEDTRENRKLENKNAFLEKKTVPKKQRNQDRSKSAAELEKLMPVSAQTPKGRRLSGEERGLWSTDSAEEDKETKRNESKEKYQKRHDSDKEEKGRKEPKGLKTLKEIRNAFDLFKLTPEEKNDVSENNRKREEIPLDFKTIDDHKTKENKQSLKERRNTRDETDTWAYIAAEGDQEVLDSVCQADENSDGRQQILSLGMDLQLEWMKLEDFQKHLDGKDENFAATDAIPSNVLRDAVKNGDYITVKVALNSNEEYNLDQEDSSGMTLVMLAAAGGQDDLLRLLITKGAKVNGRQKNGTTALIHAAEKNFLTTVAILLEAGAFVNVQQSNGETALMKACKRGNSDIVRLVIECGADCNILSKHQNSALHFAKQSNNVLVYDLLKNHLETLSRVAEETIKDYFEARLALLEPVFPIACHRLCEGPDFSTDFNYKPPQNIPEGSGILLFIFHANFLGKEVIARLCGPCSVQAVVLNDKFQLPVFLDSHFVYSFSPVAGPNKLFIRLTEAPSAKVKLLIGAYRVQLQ

Q: For `COc1c2c(nc3ccccc13)OC(C(C)(O)CO)C2` (stereo not given), which “activity change, negative = inhibition” value is on record?
A: Its value is 3.04%.

Q: For `NCCCCNS(=O)(=O)c1cccc2c(Cl)cccc12`, which “activity change, negative = inhibition” value is on record?
A: The value was -4.07%.

Q: `CC(C)(C)[C@]1(O)CCN2CC3c4ccccc4CCc4cccc(c43)[C@@H]2C1` (stereo not given in full) was tested. Which “activity change, negative = inhibition” value did it give?
A: Its value is 8.17%.

Q: Which “activity change, negative = inhibition” value does the source give for `Nc1ncnc2c1ncn2[C@@H]1O[C@H](C(=O)NC2CC2)[C@H](O)[C@H]1O` here?
A: The value was -1.81%.

Q: How did the “activity change, negative = inhibition” value turn out when `NCCNC(=O)c1ccc(Cl)cc1` was run?
A: The value was -2.83%.

Q: With `OC[C@H]1O[C@@H](n2cnc3c(NCCc4ccccc4)ncnc32)[C@H](O)[C@H]1O` as the compound, how does the “activity change, negative = inhibition” value read?
A: Its value is 25.3%.

Q: `COc1ccc(CCNC[C@@H](O)c2ccc(O)cc2)cc1OC` was tested. Which “activity change, negative = inhibition” value did it give?
A: Its value is -0.824%.

Q: How did the “activity change, negative = inhibition” value turn out when `CC(=O)[C@@]1(O)CC[C@H]2C3CCC4=CC(=O)CC[C@]4(C)C3CC[C@@]21C` (stereo not given in full) was run?
A: The value was -10.5%.

Q: `Nc1ncnc2c1ncn2[C@@H]1O[C@H](CO)[C@H](O)[C@H]1O` was tested. Which “activity change, negative = inhibition” value did it give?
A: The value was -2.44%.

Q: With `O=[N+]([O-])c1ccc(CSc2ncnc3c2ncn3[C@@H]2O[C@H](CO)[C@H](O)[C@H]2O)cc1` as the compound, how does the “activity change, negative = inhibition” value read?
A: Its value is 0.0667%.

Q: For `C[C@]12CCC(=O)C=C1CC[C@@H]1C2[C@@H](O)C[C@@]2(C)[C@H]1CC[C@]2(O)C(=O)CO` (stereo not given in full), which “activity change, negative = inhibition” value is on record?
A: Its value is 0.31%.

Q: `COc1cc2c(cc1OC)C(c1ccccc1)CN(C)CC2` (stereo not given) was tested. Which “activity change, negative = inhibition” value did it give?
A: Its value is -0.576%.

Q: For `CC(O)[C@@H](O)[C@H]1CNc2nc(N)[nH]c(=O)c2N1` (stereo not given in full), which “activity change, negative = inhibition” value is on record?
A: The value was 126%.

Q: `NC(=S)NCCCC(N)C(=O)O` (stereo not given) was tested. Which Potency did it give?
A: Its Potency is 20 µM (active).

Q: With `CN1C(=O)CCC1c1cccnc1` (stereo not given) as the compound, how does the “activity change, negative = inhibition” value read?
A: Its value is -8.23%.

Q: `Cc1cn([C@H]2C[C@@H](N=[N+]=[N-])[C@@H](CO)O2)c(=O)[nH]c1=O` was tested. Which “activity change, negative = inhibition” value did it give?
A: The value was -2.25%.

Q: For `NCCC(=O)NCCc1cnc[nH]1`, which “activity change, negative = inhibition” value is on record?
A: Its value is 9.52%.

Q: For `O=C(Cc1ccc(Cl)c(Cl)c1)OCCN1CCCC1`, which “activity change, negative = inhibition” value is on record?
A: Its value is 0.302%.

Q: With `CC(N)=NCCCC(N)C(=O)O` (stereo not given) as the compound, how does the “activity change, negative = inhibition” value read?
A: Its value is -4.7%.

Q: How did the “activity change, negative = inhibition” value turn out when `CN1C2CCC1CC(NC(=O)c1nn(C)c3ccccc13)C2` (stereo not given) was run?
A: Its value is 0.768%.

Q: `CNc1ncnc2c1ncn2[C@@H]1O[C@H](CO)[C@H](O)[C@H]1O` was tested. Which “activity change, negative = inhibition” value did it give?
A: Its value is -1.27%.

Q: For `Nc1nc(SCc2ccc([N+](=O)[O-])cc2)c2ncn([C@@H]3O[C@H](CO)[C@H](O)[C@H]3O)c2n1`, which “activity change, negative = inhibition” value is on record?
A: The value was 10.4%.

Q: How did the “activity change, negative = inhibition” value turn out when `COc1cc(=O)n(C)c2c(OCC(O)C(C)(C)O)cccc12` (stereo not given) was run?
A: Its value is 2.69%.

Q: With `CC(C)CN(C)c1nc(N)c(C(=O)N=C(N)N)nc1Cl` as the compound, how does the Potency read?
A: Its Potency is 44.7 µM (active).

Q: For `CN1CCc2cc(Cl)c(O)cc2C(c2ccccc2)C1` (stereo not given), which “activity change, negative = inhibition” value is on record?
A: Its value is -0.0869%.

Q: Which “activity change, negative = inhibition” value does the source give for `CCCCC#Cc1nc(N)c2ncn([C@@H]3O[C@H](C(=O)NCC)[C@@H](O)[C@H]3O)c2n1` here?
A: Its value is 28.6%.

Q: Which “activity change, negative = inhibition” value does the source give for `CSc1nc(N)c2ncn([C@@H]3O[C@H](COP(=O)(O)OP(=O)(O)OP(=O)(O)O)[C@H](O)[C@H]3O)c2n1` here?
A: The value was 1.99%.

Q: For `COC(=O)c1c(-c2cc(OC)c(OC)c(OC)c2)c2ccc(OCc3ccccn3)cc2c(=O)n1-c1ccc(N)cc1`, which Potency is on record?
A: The Potency was 28.2 µM (active).

Q: With `CNC(=O)[C@H]1O[C@@H](n2cnc3c(NCc4ccc(N)cc4)ncnc32)[C@H](O)[C@H]1O` as the compound, how does the “activity change, negative = inhibition” value read?
A: Its value is 13.6%.

Q: How did the “activity change, negative = inhibition” value turn out when `NCC1OC(O[C@@H]2[C@H](O)[C@@H](OC3C(O)C(N)CC(N)C3OC3OC(CO)C(O)C(O)C3N)O[C@@H]2CO)C(N)C(O)C1O` (stereo not given in full) was run?
A: Its value is -2.51%.

Q: With `CN(C)C1C(=O)C(C(N)=O)=C(O)[C@@]2(O)C(=O)C3=C(O)c4c(O)ccc(Cl)c4[C@@H](O)C3C[C@@H]12` (stereo not given in full) as the compound, how does the “activity change, negative = inhibition” value read?
A: Its value is -12%.

Q: Which “activity change, negative = inhibition” value does the source give for `NC(=O)C1=CN(C2OC(COP(=O)(O)OP(=O)(O)OC[C@H]3O[C@@H](n4cnc5c(N)ncnc54)[C@H](OP(=O)(O)O)[C@H]3O)C(O)C2O)C=CC1` (stereo not given in full) here?
A: Its value is -2.19%.

Q: How did the “activity change, negative = inhibition” value turn out when `CCCC(=O)NCCc1c2n(c3ccc(OC)cc13)Cc1ccccc1-2` was run?
A: The value was -0.172%.

Q: With `CNCC[C@@H](Oc1ccc(C(F)(F)F)cc1)c1ccccc1` as the compound, how does the “activity change, negative = inhibition” value read?
A: The value was -1.99%.

Q: `Nc1nc2c(nc(Br)n2C2O[C@H]3COP(=O)(O)O[C@@H]3C2O)c(=O)[nH]1` (stereo not given in full) was tested. Which “activity change, negative = inhibition” value did it give?
A: Its value is 8.55%.

Q: How did the “activity change, negative = inhibition” value turn out when `CCCCCCCCCCCCCCC/C=C/[C@@H](O)[C@H](NC(=O)CCCCCCCCCCCCC)OC` (tested in a mixture with another compound) was run?
A: Its value is 36.1%.

Q: With `O=C(O)CC[C@H](NC(=O)c1ccccc1C(=O)O)C(=O)O` as the compound, how does the “activity change, negative = inhibition” value read?
A: Its value is 8.5%.

Q: For `NC(=NCCC[C@H](N)C(=O)O)NO`, which “activity change, negative = inhibition” value is on record?
A: The value was 2.17%.

Q: With `N=C(N)SCCc1cccc(CCSC(=N)N)c1` as the compound, how does the “activity change, negative = inhibition” value read?
A: The value was -2.4%.

Q: Which Potency does the source give for `N=C1Sc2ccccc2C2=NCCCN12` here?
A: The Potency was 10 µM (active).
